Compounds without any hit were thinned out: in the full panel of roughly 79,000, 15% have a hit. Active and inactive are the calls of the source. Cut-off read from the data, not from the text of the source: active = growth inhibition above about 70%; inactive = the rest.
What was measured:
[1] = NCI Yeast Anticancer Drug Screen. Data for the rad52 strain (AID 147);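 note: 0% = growth of vehicle-treated control cultures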; settings: S. cerevisiae rad52 mutant growth inhibition, stronger effect = higher value
Outline: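 The repair-mutant yeast strain was incubated with compounds, then growth was read and inhibition derived relative to vehicle.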

[2] = NCI Yeast Anticancer Drug Screen. Data for the wt1 strain (AID 149);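 note: 0% = growth of vehicle-treated wt1 cultures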; settings: S. cerevisiae wt1 strain (SPY 50644) growth inhibition, stronger effect = higher value
Outline: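 Using yeast strain wt1, compound-induced growth inhibition was determined against vehicle-treated cultures.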

[3] = NCI Yeast Anticancer Drug Screen. Data for the rad50EPP+ strain (AID 151);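 note: 0% = growth of vehicle-treated control cultures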; settings: S. cerevisiae rad50 mutant strain, stronger effect = higher value
Outline: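 Vehicle-normalised growth inhibition; rad50EPP+ yeast strain, altered in DNA damage repair, compound-treated.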

[4] = NCI Yeast Anticancer Drug Screen. Data for the rad50 strain (AID 155);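 note: 0% = growth of vehicle-only cultures of the same strain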; settings: S. cerevisiae rad50 strain growth inhibition, stronger effect = higher value
Outline: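 Relative growth inhibition (compound vs vehicle) was measured in yeast with a defined repair-gene alteration.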

[5] = NCI Yeast Anticancer Drug Screen. Data for the mec2-1 strain (AID 157); settings: S. cerevisiae mec2-1 strain, stronger effect = higher value
Outline: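 Mutant yeast (mec2-1) grown with compound; growth inhibition relative to vehicle control reported.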

[6] = NCI Yeast Anticancer Drug Screen. Data for the rad14 strain (AID 159);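 note: 0% = growth of vehicle-treated control cultures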; settings: S. cerevisiae rad14 strain growth inhibition, stronger effect = higher value
Outline: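 Screen for anticancer potential: a yeast strain altered in DNA damage repair is grown with compound, and reduced growth is quantified against vehicle controls.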

[7] = NCI Yeast Anticancer Drug Screen. Data for the sgs1 mgt1 strain (AID 161);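 note: 0% = growth of cultures given vehicle only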; settings: S. cerevisiae sgs1 mgt1 strain, stronger effect = higher value
Outline: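 This yeast growth screen uses a strain with defined DNA-repair lesions; compound-treated growth is compared with vehicle-treated growth.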

[8] = NCI Yeast Anticancer Drug Screen. Data for the CLN2oe strain (AID 163);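 note: 0% = growth of vehicle-only control cultures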; settings: S. cerevisiae CLN2oe strain, stronger effect = higher value
Outline: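 Compounds are applied to yeast harbouring a defined cell-cycle control change; reduced growth compared with vehicle-treated controls gives the value.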

[9] = NCI Yeast Anticancer Drug Screen. Data for the cln2 rad14 strain (AID 165);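 note: 0% = growth equal to vehicle treated cultures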; settings: S. cerevisiae cln2 rad14 strain, stronger effect = higher value
Outline: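 Readout is yeast growth inhibition versus vehicle-treated controls, using a strain with cln2 and rad14 alterations exposed to compound.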

[10] = NCI Yeast Anticancer Drug Screen. Data for the bub3 strain (AID 167); settings: S. cerevisiae bub3 mutant strain, stronger effect = higher value
Outline: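 Screening used yeast with an engineered genetic alteration affecting cell cycle control. Compound-exposed cultures were compared with vehicle cultures, and reduced growth was taken as inhibition.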

[11] = NCI Yeast Anticancer Drug Screen. Data for the wt2 strain (AID 169);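 note: 0% = growth of vehicle-treated yeast cultures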; settings: S. cerevisiae wt2 strain growth inhibition, stronger effect = higher value
Outline: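 Against vehicle-treated controls, the growth of yeast exposed to each compound was compared, and the inhibition was recorded.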

[12] = NCI Yeast Anticancer Drug Screen. Data for the mlh1 strain (AID 171);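 note: 0% = growth of vehicle-treated control cultures of the same strain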; settings: S. cerevisiae mlh1 strain growth inhibition, stronger effect = higher value
Outline: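 Measured: yeast growth. Reference: vehicle-treated controls. Organism: strain with a defined alteration affecting DNA damage repair or cell cycle control, treated with compound.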

[13] = NCI Yeast Anticancer Drug Screen. Data for the mlh1 rad18 strain (AID 175); settings: S. cerevisiae mlh1 rad18 strain growth inhibition, stronger effect = higher value
Outline: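 Genetically defined yeast (DNA repair-deficient) exposed to compounds; growth inhibition determined relative to vehicle.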

[14] = NCI Yeast Anticancer Drug Screen. Data for the rad18 strain (AID 177); settings: S. cerevisiae rad18 mutant growth inhibition, stronger effect = higher value
Outline: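 Vehicle-treated cultures served as the baseline for scoring compound-induced growth inhibition in DNA-repair-mutant yeast.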

[15] = NCI Yeast Anticancer Drug Screen. Data for the mgt1 strain (AID 153); settings: S. cerevisiae mgt1 mutant growth inhibition, stronger effect = higher value
Outline: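 Vehicle-normalized growth inhibition is determined in mgt1 yeast, a strain selected for a defined alteration in DNA repair or cell cycle control.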

[16] = at 5.0 µM (retest, dose inferred, filed as 0.5)
[17] = at 50.0 µM (retest, dose inferred, filed as 5.0)

Measured: growth inhibition

NC(CS)C(=O)NCCNc1ccc(NCCNC(=O)C(N)CS)c2c1C(=O)c1c(O)ccc(O)c1C2=O (stereo not drawn)
active: [1]; at 11.0 µM 73% | [1]; at 33.0 µM 80% | [3]; at 33.0 µM 80% | [4]; [16] 75% | [4]; at 11.0 µM 81% | [4]; at 33.0 µM 85% | [4]; [17] 88% | [4]; at 50.0 µM 79.2% | [5]; at 33.0 µM 86% | [5]; [17] 89% | [5]; at 50.0 µM 76% | [6]; at 33.0 µM 81% | [7]; at 50.0 µM 78.7% | [8]; at 33.0 µM 84% | [9]; at 50.0 µM 74.2% | [10]; at 33.0 µM 81% | [11]; at 33.0 µM 81% | [12]; at 33.0 µM 85% | [13]; [17] 80% | [13]; at 50.0 µM 72.5% | [14]; at 33.0 µM 84%
inactive: [1]; at 1.2 µM -10% | [1]; at 3.7 µM 58% | [1]; at 100.0 µM 48% | [2]; at 1.2 µM -42% | [2]; at 3.7 µM -25% | [2]; at 11.0 µM -67% | [2]; at 33.0 µM 45% | [2]; at 100.0 µM 68% | [3]; at 1.2 µM -4% | [3]; at 3.7 µM 46% | [3]; at 11.0 µM 67% | [3]; at 100.0 µM 54% | [4]; at 1.2 µM 33% | [4]; at 3.7 µM 67% | [4]; at 100.0 µM 62% | [5]; at 1.2 µM -42% | [5]; at 3.7 µM -26% | [5]; [16] 2% | [5]; at 11.0 µM -11% | [5]; at 100.0 µM 65% | [6]; at 1.2 µM -55% | [6]; at 3.7 µM -47% | [6]; at 11.0 µM -43% | [6]; at 100.0 µM 57% | [7]; [16] 6% | [7]; [17] -32% | [8]; at 1.2 µM -4% | [8]; at 3.7 µM 4% | [8]; at 11.0 µM -10% | [8]; at 100.0 µM 56% | [9]; [16] 20% | [9]; [17] -57% | [10]; at 1.2 µM -29% | [10]; at 3.7 µM -21% | [10]; [16] 13% | [10]; at 11.0 µM -34% | [10]; [17] -54% | [10]; at 50.0 µM 68.2% | [10]; at 100.0 µM 51% | [11]; at 1.2 µM -19% | [11]; at 3.7 µM -57% | [11]; at 11.0 µM -63% | [11]; at 100.0 µM 64% | [12]; at 1.2 µM -34% | [12]; at 3.7 µM -35% | [12]; at 11.0 µM -33% | [12]; at 100.0 µM 62% | [13]; [16] 13% | [14]; at 1.2 µM 3% | [14]; at 3.7 µM -10% | [14]; at 11.0 µM -8% | [14]; at 100.0 µM 61%

CN(C)CC(CN(C)C)C(=O)/C=C/c1ccc(Cl)cc1Cl
inactive: [1]; at 1.2 µM 0% | [1]; at 3.7 µM -1% | [1]; at 11.0 µM 14% | [2]; at 1.2 µM -1% | [2]; at 3.7 µM -2% | [2]; at 11.0 µM -6% | [3]; at 1.2 µM -2% | [3]; at 3.7 µM -2% | [3]; at 11.0 µM 6% | [15]; at 1.2 µM -2% | [15]; at 3.7 µM -2% | [15]; at 11.0 µM 3% | [4]; at 1.2 µM -1% | [4]; at 3.7 µM 0% | [4]; at 11.0 µM 13% | [4]; at 50.0 µM 54.5% | [6]; at 1.2 µM -2% | [6]; at 3.7 µM -2% | [6]; at 11.0 µM 17% | [7]; [16] 15% | [7]; at 50.0 µM 48.7% | [8]; at 1.2 µM -1% | [8]; at 3.7 µM -3% | [8]; at 11.0 µM -1% | [9]; [16] 0% | [9]; at 50.0 µM 43.8% | [10]; at 1.2 µM -3% | [10]; at 3.7 µM -4% | [10]; [16] -10% | [10]; at 11.0 µM -3% | [11]; at 1.2 µM -2% | [11]; at 3.7 µM -5% | [11]; at 11.0 µM 2% | [12]; at 1.2 µM -3% | [12]; at 3.7 µM -5% | [12]; at 11.0 µM 10%
active: [1]; at 33.0 µM 98% | [1]; at 100.0 µM 97% | [2]; at 33.0 µM 98% | [2]; at 100.0 µM 98% | [3]; at 33.0 µM 98% | [3]; at 100.0 µM 98% | [15]; at 33.0 µM 99% | [15]; at 100.0 µM 98% | [4]; [16] 93% | [4]; at 33.0 µM 98% | [4]; [17] 98% | [4]; at 100.0 µM 97% | [6]; at 33.0 µM 99% | [6]; at 100.0 µM 97% | [7]; [17] 99% | [8]; at 33.0 µM 98% | [8]; at 100.0 µM 97% | [9]; [17] 98% | [10]; at 33.0 µM 98% | [10]; [17] 98% | [10]; at 50.0 µM 99% | [10]; at 100.0 µM 97% | [11]; at 33.0 µM 98% | [11]; at 100.0 µM 98%

— PubChem BioAssay (NCI)
